Data on nine compounds can be found in PubChem BioAssay (Tox21).

The target of assay [1] is Peroxisome proliferator-activated receptor delta (Homo sapiens) (UniProt Q03181). Put plainly: qHTS assay to identify small molecule agonists of the peroxisome proliferator-activated receptor delta (PPARd) signaling pathway (AID 743212; calls by dose curve). Put shortly:
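HEK293H UAS-bla reporter cells, human PPARd system; compounds delivered in DMSO after 5 h plating, then at 37 C. Beta-lactamase FRET read, 2 h RT substrate step.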

Assay [2] shares this target. The assay is described as follows: qHTS assay to identify small molecule antagonists of the peroxisome proliferator-activated receptor delta (PPARd) signaling pathway (AID 743215; active = well fitted inhibition curve with a large enough effect in the signal ratio in the repeat runs, not every such curve was filed as active; the % refers to the signal ratio;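 note: cells stimulated with agonist L165041 at 300 nM final during compound exposure; series mostly up to about 62 µM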). The essentials: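 Read-out is beta-lactamase FRET fluorescence, measured 2 h after substrate addition at room temperature. Beforehand, UAS-bla HEK293H cells carrying the PPARd reporter were exposed to compounds with L165041 at 300 nM final for 17 h at 37 C.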
(In general: Quantitative high-throughput screening tests each substance at several concentrations.)

A short description of assay [3]: qHTS assay to identify small molecule agonists of the farnesoid-X-receptor (FXR) signaling pathway - cell viability counter screen (AID 743218). Note: nearly all actives have a fitted effect of over 45% in size. Note: potency is the fitted concentration of half-maximal effect. The essentials:
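HEK 293T FXR-bla cells; 5 h pre-incubation, 16 h compound exposure at 37 C; LiveBLAzer substrate 2 h RT, then CellTiter-Glo 30 min RT, luminescence.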

Assay [4] can be described thus: qHTS assay to identify small molecule antagonists of the farnesoid-X-receptor (FXR) signaling pathway - cell viability counter screen (AID 743221; active = well fitted cell-killing curve with a large enough effect in the repeat runs, not every such curve was filed as active; note: nearly all actives have a fitted effect of over 50% in size; note: potency is the fitted concentration of half-maximal effect). Put shortly:
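FXR-UAS-bla HEK 293T cells were treated with test compounds plus chenodeoxycholic acid (50 uM final) for 16 h at 37 C. Cell viability in the same wells was then read as CellTiter-Glo luminescence after 30 min at room temperature.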

A short description of assay [5]: qHTS assay to identify small molecule agonists of the vitamin D receptor (VDR) signaling pathway - cell viability counter screen (AID 743224). Note: series mostly up to about 63 µM; nearly all actives have a fitted effect of over 50% in size. The essentials:
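Luminescence from CellTiter-Glo, read after 30 min at room temperature, reports viability of VDR-bla cells treated with compounds for 16 h at 37C in the wells used for the beta-lactamase FRET read.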

Assay [6] is described as follows: qHTS assay to identify small molecule antagonists of the vitamin D receptor (VDR) signaling pathway - cell viability counter screen (AID 743225). Note: nearly all actives have a fitted effect of over 50% in size. Note: potency is the fitted concentration of half-maximal effect. Put shortly: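 VDR-bla HEK 293T cells, 4 h pre-incubation at 37C, then compound plus 1-alpha,25-dihydroxyvitamin D3 (3 nM final) for 16 h. After the beta-lactamase FRET read, CellTiter-Glo was added to the same wells; luminescence after 30 min at room temperature.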

The nature of assay [7]: qHTS assay to identify small molecule agonists of the NFkB signaling pathway - cell viability counter screen (AID 1159515; calls by dose curve; note: nearly all actives have a fitted effect of over 55% in size; note: potency is the fitted concentration of half-maximal effect). The essentials:
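Luminescence from CellTiter-Glo (30 min, room temperature) gives viability, measured in the same wells as the beta-lactamase reporter read. Cells were NFkB-bla ME-180, 2,000 per well, treated 5 hr with compounds.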

A short description of assay [8]: qHTS assay to identify small molecule agonists of the endoplasmic reticulum stress response signaling pathway - cell viability counter screen (AID 1159517; calls by dose curve;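 note: HeLa cells carrying an ER stress response element beta-lactamase reporter; series mostly up to about 61 µM; nearly all actives have a fitted effect of over 50% in size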). The essentials: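 Cells, HeLa ESRE-bla; density, 1,500/well; dosing, 5 hr at 37 C, 5% CO2; readout, CellTiter-Glo luminescence after 30 min RT.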
The nature of assay [9]: qHTS assay to identify small molecule antagonists of the retinoid-related orphan receptor gamma (ROR-gamma) signaling pathway - cell viability counter screen (AID 1159520). Note: nearly all actives have a fitted effect of over 50% in size. Note: potency is the fitted concentration of half-maximal effect. Put shortly: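 Cytotoxicity was read from cellular ATP (CellTiter-Glo luminescence) after 16 hr at 37 C with 1 uM doxycycline induction. The inducer was added 2 hr after compound transfer to Tet-on ROR gamma CHO cells.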

The target in assay [10] is Nuclear receptor ROR-gamma (Homo sapiens) (UniProt P51449). The assay is described as follows: qHTS assay to identify small molecule antagonists of the retinoid-related orphan receptor gamma (ROR-gamma) signaling pathway (AID 1159521; note: nearly all actives have a fitted effect of over 50% in size; note: potency is the fitted concentration of half-maximal effect). Put shortly:
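Tet-on RORγ CHO cells carrying a ROR response element–luciferase reporter were pretreated with compounds for 2 h, then induced with 1 uM (final) doxycycline hyclate for 16 h at 37 C. Antagonism was read as decreased ONE-Glo luminescence.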

Assay [11] in a line: qHTS assay to identify small molecule agonists of the AP-1 signaling pathway - cell viability counter screen (AID 1159525; calls by dose curve; note: nearly all actives have a fitted effect of over 55% in size; note: potency is the fitted concentration of half-maximal effect). The essentials: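 Luminescent ATP readout (Cell Titer Glo, 30 min RT), normalised to DMSO and tetra n-octyl ammonium bromide controls. Cells were ME-180 AP-1-bla in 0.5% dialyzed FBS Opti-MEM, with a 5 h, 37 °C compound exposure.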
Assay [12] addresses Retinoic acid receptor RXR-alpha (Homo sapiens) (UniProt P19793). The assay is described as follows: qHTS assay to identify small molecule agonists of the RXR signaling pathway (AID 1159527; calls by dose curve; note: nearly all actives have a fitted effect of over 35% in size). The essentials: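 GeneBLAzer RXR-alpha-UAS-bla HEK 293T cells in medium with 2% charcoal-stripped FBS, pre-incubated 5 hr at 37 C, then exposed to compounds 16 hr. Beta-lactamase reporter read by FRET substrate, 2 hr room temperature, 460/530 nm emission.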

Assay [13] is described as follows: qHTS assay to identify small molecule agonists of the peroxisome proliferator-activated receptor delta (PPARd) signaling pathway - cell viability counter screen (AID 743211). Note: nearly all actives have a fitted effect of over 55% in size. Note: potency is the fitted concentration of half-maximal effect. Put shortly:
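PPARd-bla HEK293H cells (UAS-beta-lactamase reporter) were treated with compounds for 17 h at 37 C. Viability was then read in the same wells by CellTiter-Glo luminescence after 30 min at room temperature.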

Assay [14] can be described thus: qHTS assay to identify small molecule antagonists of the peroxisome proliferator-activated receptor delta (PPARd) signaling pathway - cell viability counter screen (AID 743213). Note: nearly all actives have a fitted effect of over 50% in size. Note: potency is the fitted concentration of half-maximal effect. Put shortly: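 Viability counter-screen, qHTS format: PPARd-bla HEK293H, L165041 300 nM final, 17 h compound exposure at 37 C, CellTiter-Glo luminescence after 30 min RT.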
The target in assay [15] is Bile acid receptor (Homo sapiens) (UniProt Q96RI1). Put plainly: qHTS assay to identify small molecule antagonists of the farnesoid-X-receptor (FXR) signaling pathway (AID 743217; active = well fitted inhibition curve with a large enough effect in the signal ratio in the repeat runs, not every such curve was filed as active; the % refers to the signal ratio). Put shortly:
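HEK 293T FXR-UAS-bla, 5000 cells/well; compound + CDCA 50 uM final; 16 h, 37 °C; B/G FRET substrate 2 h RT; fluorescence.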

Assay [16] shares this target. Put plainly: qHTS assay to identify small molecule agonists of the farnesoid-X-receptor (FXR) signaling pathway (AID 743220; active = well fitted activation curve with a large enough effect in the signal ratio in the repeat runs, not every such curve was filed as active; the % refers to the signal ratio). Put shortly:
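Beta-lactamase reporter under UAS control in GeneBLAzer FXR HEK 293T cells (5000/well) measured with LiveBLAzer FRET substrate after 2 h at room temperature. Compound exposure lasted 16 h at 37C.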

Assay [17] concerns the target Vitamin D3 receptor (Homo sapiens) (UniProt P11473). The assay is described as follows: qHTS assay to identify small molecule agonists of the vitamin D receptor (VDR) signaling pathway (AID 743222; calls by dose curve). The essentials: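 VDR-bla cells, 2,000/well; 4 h preincubation 37C; cpd (DMSO) 16 h; LiveBLAzer B/G substrate 2 h RT; fluorescence intensity read.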
Assay [18] can be described thus: qHTS assay to identify small molecule agonists of the AP-1 signaling pathway (AID 1159526; calls by dose curve).
A short description of assay [19]: qHTS assay to identify small molecule agonists of the endoplasmic reticulum stress response signaling pathway (AID 1159516; active = well fitted activation curve with a large enough effect in the signal ratio in the repeat runs, not every such curve was filed as active; the % refers to the signal ratio). Put shortly:
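Read-out is beta-lactamase cleavage of a FRET substrate (405 nm excitation; 460 and 530 nm emissions) in ESRE-bla HeLa cells after a 5 hr compound exposure at 37 C. Substrate incubation ran 2 hr at room temperature.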

Assay [20] deals with Vitamin D3 receptor (Homo sapiens) (UniProt P11473). The assay is described as follows: qHTS assay to identify small molecule antagonists of the vitamin D receptor (VDR) signaling pathway (AID 743223; active = well fitted inhibition curve with a large enough effect in the signal ratio in the repeat runs, not every such curve was filed as active; the % refers to the signal ratio). The essentials:
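VDR-bla cells were plated, incubated 4 h at 37C, then given compound and 1alpha,25-dihydroxyvitamin D3 (3 nM final). After 16 h at 37C, LiveBLAzer B/G FRET substrate was added for 2 h at room temperature and fluorescence read.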

The structures appear in SMILES notation. Records with an inconclusive call do not appear. Values without a mark were called inactive. The source made the active and inactive calls. Unless noted, calls come from the whole dose curve; as a rule, active = well fitted curve in the direction sought with a large enough effect in the repeat runs; inconclusive = weak or mixed curves; inactive = no such curve, though single readings can be large; an effect the other way counts as inactive or inconclusive.

Sequence of Retinoic acid receptor RXR-alpha (Homo sapiens) (P19793 whole entry, looked up): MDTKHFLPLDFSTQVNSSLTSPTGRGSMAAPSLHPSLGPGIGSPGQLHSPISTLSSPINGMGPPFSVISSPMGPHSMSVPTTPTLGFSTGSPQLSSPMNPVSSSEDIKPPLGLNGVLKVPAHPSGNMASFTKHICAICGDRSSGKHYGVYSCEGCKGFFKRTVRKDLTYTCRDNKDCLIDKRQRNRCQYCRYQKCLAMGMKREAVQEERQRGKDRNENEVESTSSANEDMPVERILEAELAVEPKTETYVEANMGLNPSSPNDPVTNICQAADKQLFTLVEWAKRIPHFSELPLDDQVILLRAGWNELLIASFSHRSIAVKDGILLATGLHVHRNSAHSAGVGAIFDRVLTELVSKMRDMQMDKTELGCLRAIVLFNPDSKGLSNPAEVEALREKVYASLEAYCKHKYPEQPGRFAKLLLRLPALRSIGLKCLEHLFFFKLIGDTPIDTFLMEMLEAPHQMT
Sequence of Peroxisome proliferator-activated receptor delta (Homo sapiens) (Q03181 whole entry, looked up): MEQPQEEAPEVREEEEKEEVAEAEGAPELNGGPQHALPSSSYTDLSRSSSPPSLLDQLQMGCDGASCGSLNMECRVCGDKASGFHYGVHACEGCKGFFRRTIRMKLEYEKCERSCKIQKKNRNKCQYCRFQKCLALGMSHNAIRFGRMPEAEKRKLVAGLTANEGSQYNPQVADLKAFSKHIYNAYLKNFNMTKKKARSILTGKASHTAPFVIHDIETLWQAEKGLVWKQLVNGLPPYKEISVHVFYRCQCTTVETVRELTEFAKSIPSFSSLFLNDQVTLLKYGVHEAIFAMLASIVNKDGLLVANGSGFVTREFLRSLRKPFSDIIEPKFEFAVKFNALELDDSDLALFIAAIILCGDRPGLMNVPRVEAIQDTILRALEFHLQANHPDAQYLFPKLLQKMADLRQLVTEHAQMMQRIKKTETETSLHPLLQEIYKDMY
Sequence of Vitamin D3 receptor (Homo sapiens) (P11473 whole entry, looked up): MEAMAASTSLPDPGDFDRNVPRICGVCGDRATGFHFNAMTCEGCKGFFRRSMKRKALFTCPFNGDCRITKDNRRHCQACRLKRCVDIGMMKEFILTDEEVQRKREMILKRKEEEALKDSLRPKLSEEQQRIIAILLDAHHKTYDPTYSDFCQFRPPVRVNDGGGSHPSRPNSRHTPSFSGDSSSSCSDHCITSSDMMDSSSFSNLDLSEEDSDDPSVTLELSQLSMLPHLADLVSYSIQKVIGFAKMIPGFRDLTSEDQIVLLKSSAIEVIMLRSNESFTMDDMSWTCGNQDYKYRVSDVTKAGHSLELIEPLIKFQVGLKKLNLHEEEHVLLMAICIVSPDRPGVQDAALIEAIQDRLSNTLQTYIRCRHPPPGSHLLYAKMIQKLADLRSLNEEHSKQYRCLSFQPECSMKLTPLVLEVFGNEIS
Sequence of Bile acid receptor (Homo sapiens) (Q96RI1 whole entry, looked up): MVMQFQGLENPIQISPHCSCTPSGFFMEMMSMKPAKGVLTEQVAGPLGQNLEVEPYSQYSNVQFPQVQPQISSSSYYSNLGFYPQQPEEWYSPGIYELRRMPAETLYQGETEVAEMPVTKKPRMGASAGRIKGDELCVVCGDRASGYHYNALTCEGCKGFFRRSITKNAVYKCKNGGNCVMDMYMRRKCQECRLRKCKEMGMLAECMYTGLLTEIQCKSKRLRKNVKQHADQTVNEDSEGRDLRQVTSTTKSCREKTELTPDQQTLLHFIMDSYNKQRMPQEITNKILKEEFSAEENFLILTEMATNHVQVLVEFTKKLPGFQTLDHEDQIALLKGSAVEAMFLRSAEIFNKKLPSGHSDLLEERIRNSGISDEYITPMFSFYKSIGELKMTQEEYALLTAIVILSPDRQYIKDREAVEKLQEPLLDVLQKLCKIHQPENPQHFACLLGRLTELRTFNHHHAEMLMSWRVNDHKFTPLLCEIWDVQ

As for `CN(C)CCCOc1nn(Cc2ccccc2)c2ccccc12`, the compound was classed as inactive in assay [1], in assay [2] and in assay [8]. Besides, the Potency entry in assay [3], in assay [4], in assay [5], in [6], in assay [7] and in assay [9] was “inactive” throughout. In addition, the Potency result in assay [10], in assay [11] and in [12] was “inactive” in each case.

Regarding `CC1=CC(=O)/C(=C(/C)O)C(=O)O1`, the Potency result in assay [13], in assay [14], in assay [3], in [4], in assay [5] and in [6] was “inactive” throughout. The Potency result in assay [7], in assay [9], in [10], in assay [11] and in [18] was “inactive” throughout. Also, the result in [1], in assay [15], in assay [16], in assay [17] and in assay [8] was inactive.

In the case of `OC(CCN1CCCCC1)(c1ccccc1)C1CCCCC1` (configuration not stated), the Potency result in assay [13], in assay [3], in assay [5], in assay [6], in assay [7] and in assay [19] was “inactive” in each case. Further, the Potency entry in [10] is “inactive”. The outcome in [1], in [2] and in assay [8] was inactive.

As to `CCc1nn(C2CCCCC2)c2cc(C3(C#N)CCC(C(=O)O)CC3)ccc12` (configuration not stated), the Potency result in assay [13], in [14], in [3], in assay [4], in assay [20] and in assay [5] was “inactive” throughout. Moreover, the Potency result in assay [6], in assay [7], in assay [11] and in assay [12] was “inactive” in each case. Moreover, the call in [1], in assay [16], in assay [17] and in assay [8] was inactive. The Potency in assay [10] was 27.3 µM (active).

Turning to `NC(N)=NN=C(/C=C/c1ccc([N+](=O)[O-])o1)/C=C/c1ccc([N+](=O)[O-])o1`, the Potency was 9.44 µM (active) in assay [13]; 9.44 µM (active) in [14]; 10.6 µM (active) in assay [3]; 23.7 µM (active) in [4]; 10.7 µM (active) in assay [6]; 13.4 µM (active) in assay [7]. Also, the Potency was 2.11 µM (active) in assay [9], 7.5 µM (active) in assay [10] and 21.3 µM (active) in assay [11]. In addition, the call in assay [8] was inactive.

Consider `CN1CCC(OC(c2ccccc2)c2ccccc2)CC1`, for which the Potency entry in assay [13], in assay [3], in assay [4], in assay [6], in assay [7] and in [9] was “inactive” each time. For the same compound, the Potency result in assay [10], in assay [18] and in assay [12] was “inactive” in each case. For the same compound, the outcome in assay [1], in [15], in assay [16], in assay [17] and in assay [8] was inactive.

In the case of `C=CC(=O)OCC(C)OCC(C)OCC(C)OC(=O)C=C` (configuration not stated), the Potency in [13] was 49 µM (active); in assay [10] it was 30.6 µM (active). Moreover, the Potency result in assay [4], in assay [7], in assay [19] and in assay [11] was “inactive” in each case. The compound was classed as inactive in assay [8].

As for `Nc1ccc(C(=O)N2CC3CC(CN(Cc4ccccc4)C3)C2)cc1`, the Potency entry in assay [13], in assay [14], in [3], in [4], in assay [5] and in assay [6] was “inactive” in each case. Further, the Potency result in assay [7], in assay [9], in assay [10] and in assay [18] was “inactive” in each case. Moreover, the compound was called inactive in assay [1], in assay [2], in assay [15], in [16], in [17] and in [8].

Turning to `N#Cc1cc2ccccc2c2ccccc12`, the compound was called inactive in assay [1], in [2], in [15], in assay [16], in assay [17] and in assay [8]. Besides, the Potency entry in [14], in assay [3], in assay [4], in assay [20], in assay [5] and in assay [6] was “inactive” throughout. In addition, the Potency result in assay [7], in assay [19], in assay [10], in assay [11] and in [12] was “inactive” each time.
